In experiment [1] the target is Retinoic acid receptor alpha (Homo sapiens) (UniProt P10276). The experiment in a line: NVS_NR_hRARa_Agonist: NovaScreen (NVS) Nuclear Receptor Binding Assay for human Retinoic Acid Alpha Receptor Agonism (RAR) (AID 2283361). Put shortly: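 Agonist-mode TR-FRET binding format using extracted protein, measured at 2 h post-dosing. Initial duplicate single-point screen at 25 uM preceded concentration series for actives; activity was normalized to DMSO baseline.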

Experiment [2] addresses rat Androgen Receptor (AR), Ar (gene 24208) (UniProt P15207). Briefly: NVS_NR_rAR: NovaScreen (NVS) Nuclear Receptor Binding Assay for rat Androgen Receptor (AR) (AID 2283366). The essentials:
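Actives from a duplicate single-concentration (25 uM) primary run went on to concentration series. Displacement of radioligand was counted by filtration and scintillation, 18 h post-dose, using prostate extracts from testosterone-pretreated rats, with DMSO as baseline.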

The target of experiment [3] is mouse Estrogen Receptor alpha (Era), Esr1 (gene 13982) (UniProt P19785). Briefly: NVS_NR_mERa: NovaScreen (NVS) Nuclear Receptor Binding Assay for mouse Estrogen Receptor alpha (Era) (AID 2283378).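 Note: hit means loss of bound radioligand signal relative to DMSO.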 Put shortly:
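Filter radiodetection of radioligand displacement from extracted receptor protein, measured 18 h post-dose. Single 25 uM concentration in duplicate initially, with concentration-series follow-up. Binding loss fitted relative to DMSO.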

The target of experiment [4] is Agonist Androgen Response Element (ARE), AR (gene 367) (UniProt P10275). Briefly: OT_AR_ARELUC_AG_1440: Odyssey Thera (OT) 24-hour CHO-K1 Luciferase Assay for Agonist Androgen Response Element (ARE) (AID 2283379). Put shortly:
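Readout: luciferase bioluminescence from CHO-K1 ARE-luc cells, measured 24 h post-dosing; agonism = increased mean luminescence vs DMSO controls, fitted in positive direction.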

Experiment [5] has as its target Estrogen receptor beta (Homo sapiens) (UniProt Q92731). Briefly: OT_ER_ERbERb_1440: Odyssey Thera (OT) 24-hour HEK293T Protein-Complementation Assay for Estrogen Receptor-beta/-beta Homodimer (AID 2283380).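 Note: fluorescence gain from ER beta LBD homodimer complementation read by laser scanning cytometry; scored as signal increase over DMSO baseline for both agonists and antagonists.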 Put shortly: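 Fluorescence increase, nuclear for agonists or whole-cell for antagonists, relative to DMSO vehicle, quantified by laser scanning cytometer after fixation and Draq5 staining. Readout from 24 h treatment of HEK293T cells carrying complementation-paired ER beta LBD (aa 310-547).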

The target of experiment [6] is Estrogen receptor (Homo sapiens) (UniProt P03372). The experiment in a line: OT_ERa_GFPERaERE_0480: Odyssey Thera (OT) 8-hour HeLa Transcription Induction Assay for Estrogen Receptor (AID 2283381; active = hit-call score of the fitted dose curve at least 0.9, where 1 is the maximum; inactive = score below 0.9). Put shortly:
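Fluorescence microscopy with high-content image analysis measures ERE-driven GFP induction in HeLa cells at 8 h post-dose. Increases fitted against DMSO baseline.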

Experiment [7] has the same target. The experiment in a line: OT_ERa_GFPERaERE_0120: Odyssey Thera (OT) 2-hour HeLa Transcription Induction Assay for Estrogen Receptor (AID 2283382). Put shortly:
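Fluorescence-microscopy images of the GFP-ERα/ERE reporter, scored by high-content image algorithms, give the readout. HeLa exposure lasted 2 h, and only signal increase over DMSO was fitted.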

For experiment [8], the target named is Peroxisome proliferator-activated receptor gamma (Homo sapiens) (UniProt P37231). Briefly: OT_PPARg_PPARgSRC1_0480: Odyssey Thera (OT) 8-hour Protein-Complementation Assay for Peroxisome Proliferator-activated Receptor Gamma / SRC-1 Co-activator (AID 2283387).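 Note: nuclear to cytoplasmic split Venus YFP fluorescence ratio reporting PPARg SRC-1 interaction.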 Put shortly:
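Protein-fragment complementation of split Venus YFP reports PPARg/SRC-1 interaction in HEK293T (transfected 48 h before treatment), exposed 8 h. Readout: N/C fluorescence ratio at 488 nm from imaging, Draq5 for segmentation, positive fit relative to DMSO.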

Experiment [9] shares this target. Briefly: OT_PPARg_PPARgSRC1_1440: Odyssey Thera (OT) 24-hour Protein-Complementation Assay for Peroxisome Proliferator-activated Receptor Gamma/ SRC-1 Co-activator (AID 2283388).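 Note: nuclear to cytoplasmic ratio of reconstituted Venus YFP fluorescence in fixed imaged cells.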 Put shortly: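 Readout is the 488 nm N/C fluorescence ratio from fixed, Draq5-stained HEK293T cells after 24 h compound exposure. Cells carried transiently transfected PPARg and SRC-1 fused to Venus fragments, transfected 48 h before treatment.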

Experiment [10] concerns guinea pig Dopamine Transporter (DAT), gene 100714898. The experiment in a line: NVS_TR_gDAT: NovaScreen (NVS) Transporter Assay for guinea pig Dopamine Transporter (DAT) (AID 2283369).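 Note: active compounds lower bound radioligand signal relative to DMSO.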 The essentials: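 Radioligand displacement on membranes from guinea pig striatum, 2 h exposure, bound label counted by filtration and scintillation. Tested at 25 uM in duplicate, then actives in concentration series to 50 uM; DMSO as negative control.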

Experiment [11] concerns the target human Dopamine Transporter (DAT), SLC6A3 (gene 6531) (UniProt Q01959). Briefly: NVS_TR_hDAT: NovaScreen (NVS) Transporter Assay for human Dopamine Transporter (DAT) (AID 2283374).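 Note: activity means loss of bound radioligand signal relative to DMSO.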 The essentials:
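Duplicate single-point screening at 25 uM preceded concentration-series follow-up of actives. Binding was measured by competitive displacement of a radioligand from DAT protein, filter-counted by scintillation 1 h after dosing. Decrease relative to DMSO taken as activity.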

Experiment [12] deals with rat Serotonin Transporter (SERT), Slc6a4 (gene 25553) (UniProt P31652). Briefly: NVS_TR_rSERT: NovaScreen (NVS) Transporter Assay for rat Serotonin Transporter (SERT) (AID 2283375). Put shortly:
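Radioligand binding with competitive displacement on rat forebrain membrane preparations, counted by filtration and scintillation after 1 h. Primary single-point duplicates at 25 uM; active chemicals followed up in concentration-response. DMSO served as baseline.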

Experiment [13] has as its target Bile acid receptor (Homo sapiens) (UniProt Q96RI1). The experiment in a line: OT_FXR_FXRSRC1_0480: Odyssey Thera (OT) 8-hour HEK293T Protein-Complementation Assay for Farnesoid X receptor/SRC-1 Co-activator (AID 2283383). The essentials: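 Binding of FXR to coactivator SRC-1 was read as fluorescence from a reconstituted split reporter in HEK293T cells, 8 h after chemical addition. Only increases in signal versus DMSO were fit.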

For experiment [14] the target is unchanged. The experiment in a line: OT_FXR_FXRSRC1_1440: Odyssey Thera (OT) 24-hour HEK293T Protein-Complementation Assay for Farnesoid X receptor/SRC-1 Co-activator (AID 2283384). Put shortly:
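Protein-fragment complementation: FXR and SRC-1 fused to reporter fragments that reassemble on interaction, read by fluorescence intensity. Human HEK293T cells measured 24 h post-dose; positive-direction fit versus DMSO.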

The nature of experiment [15]: CEETOX_H295R_11DCORT: CeeTox H295R High-throughput Steroidogenesis Assay for 11-Deoxycortisol (11DCORT) (AID 2283432; active = hit-call score of the fitted dose curve at least 0.9, where 1 is the maximum; inactive = score below 0.9;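 for AC50: 11-deoxycortisol secreted into the medium measured by LC-MS/MS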). The following applies: actives raise or lower the signal. The essentials:
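Human adrenal H295R cells were prestimulated with 10 uM forskolin for 48 h, then exposed to test chemical (0.1% DMSO final) for 48 h. Medium 11-deoxycortisol was quantified by MTBE extraction and HPLC-MS/MS; bidirectional fitting relative to DMSO.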

The nature of experiment [16]: CEETOX_H295R_OHPREG: CeeTox H295R High-throughput Steroidogenesis Assay for OH-Pregnenolone (OHPREG) (AID 2283434; active = hit-call score of the fitted dose curve at least 0.9, where 1 is the maximum; inactive = score below 0.9). The following applies: actives raise or lower the signal. Put shortly: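 Secreted 17alpha-hydroxypregnenolone measured by HPLC-MS/MS after liquid-liquid extraction. Human adrenal H295R cells received 48 h forskolin (10 uM) stimulation before 48 h chemical exposure at 0.1% final DMSO; MTT viability in same wells; bidirectional fit against DMSO.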

Experiment [17] concerns the target Glucocorticoid receptor (Homo sapiens) (UniProt P04150). Briefly: NVS_NR_hGR: NovaScreen (NVS) Nuclear Receptor Binding Assay for human Glucocorticoid Receptor (GR) (AID 2283363).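 Note: activity is loss of specific radioligand binding signal relative to DMSO.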 Put shortly: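 Compounds first tested in duplicate at 25 uM, actives followed up in concentration series. Binding to extracted GR protein measured as competitive radioligand displacement, filter scintillation read 16 h post-dosing, normalised to DMSO.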

Experiment [18] addresses guinea pig Sigma Receptor, Non-selective Binding, SIGMAR1 (gene 100135589) (UniProt Q60492). The experiment in a line: NVS_OR_gSIGMA_NonSelective: NovaScreen (NVS) Nuclear Receptor Binding Assay for guinea pig Sigma Receptor, Non-selective Binding (AID 2283367). The essentials:
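Guinea pig brain membrane sigma sites were labelled with a radioligand, and bound radioactivity was counted after filtration 1 h post-dose. Compounds were screened at 25 uM in duplicate, then retested as concentration series when active.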

In experiment [19] the target is human Thyroid Receptor Alpha (TRa), THRA (gene 7067) (UniProt P10827). Briefly: NVS_NR_hTRa_Antagonist: NovaScreen (NVS) Nuclear Receptor Binding Assay for human Thyroid Receptor Alpha Antagonism (TRa) (AID 2283362).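 Note: activity is loss of signal relative to DMSO baseline.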 Put shortly:
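Actives from a duplicate 25 uM single-point screen were retested in concentration series. The cell-free antagonist-format binding assay was read by AlphaLISA chemiluminescence at 1 h, scored as signal loss relative to DMSO.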

Records with an inconclusive call do not appear. Active and inactive are the calls of the source. Rule for the calls, unless noted: active = hit-call score of the fitted dose curve at least 0.9, where 1 is the maximum; inconclusive = response in the unintended direction; inactive = score below 0.9.

Usually AC50 stands for the concentration at which the activity in the assay is half-maximal.

Chain of Bile acid receptor (Homo sapiens) (Q96RI1 whole entry, looked up): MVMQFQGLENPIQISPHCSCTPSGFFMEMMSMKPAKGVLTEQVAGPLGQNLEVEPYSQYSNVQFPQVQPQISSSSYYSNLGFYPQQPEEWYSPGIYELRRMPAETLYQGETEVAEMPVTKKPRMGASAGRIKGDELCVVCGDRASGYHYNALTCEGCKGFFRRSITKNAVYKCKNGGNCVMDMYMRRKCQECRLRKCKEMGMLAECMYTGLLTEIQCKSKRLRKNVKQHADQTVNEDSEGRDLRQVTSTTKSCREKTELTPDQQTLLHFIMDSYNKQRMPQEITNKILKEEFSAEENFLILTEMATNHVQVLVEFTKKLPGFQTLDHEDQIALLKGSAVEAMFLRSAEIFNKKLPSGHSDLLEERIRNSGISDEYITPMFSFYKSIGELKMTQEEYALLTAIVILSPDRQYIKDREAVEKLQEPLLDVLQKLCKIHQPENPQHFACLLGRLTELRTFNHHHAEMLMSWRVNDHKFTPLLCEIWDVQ
Chain of rat Serotonin Transporter (SERT), Slc6a4 (gene 25553) (P31652 whole entry, looked up): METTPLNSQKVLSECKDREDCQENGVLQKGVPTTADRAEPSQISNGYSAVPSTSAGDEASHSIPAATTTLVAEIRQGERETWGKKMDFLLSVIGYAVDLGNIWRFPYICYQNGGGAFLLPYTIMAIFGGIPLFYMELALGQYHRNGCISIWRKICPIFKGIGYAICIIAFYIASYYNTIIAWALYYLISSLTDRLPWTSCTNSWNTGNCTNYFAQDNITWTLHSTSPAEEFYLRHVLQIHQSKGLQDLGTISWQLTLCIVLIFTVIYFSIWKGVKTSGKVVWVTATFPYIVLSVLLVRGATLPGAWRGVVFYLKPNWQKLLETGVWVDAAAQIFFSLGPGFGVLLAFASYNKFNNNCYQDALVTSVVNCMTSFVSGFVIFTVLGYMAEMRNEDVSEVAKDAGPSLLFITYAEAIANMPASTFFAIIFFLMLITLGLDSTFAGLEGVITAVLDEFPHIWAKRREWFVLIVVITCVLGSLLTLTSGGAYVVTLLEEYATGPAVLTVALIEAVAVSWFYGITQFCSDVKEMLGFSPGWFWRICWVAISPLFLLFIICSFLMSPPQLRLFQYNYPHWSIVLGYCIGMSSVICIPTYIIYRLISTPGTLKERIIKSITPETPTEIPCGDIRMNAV
Chain of Estrogen receptor (Homo sapiens) (P03372 whole entry, looked up): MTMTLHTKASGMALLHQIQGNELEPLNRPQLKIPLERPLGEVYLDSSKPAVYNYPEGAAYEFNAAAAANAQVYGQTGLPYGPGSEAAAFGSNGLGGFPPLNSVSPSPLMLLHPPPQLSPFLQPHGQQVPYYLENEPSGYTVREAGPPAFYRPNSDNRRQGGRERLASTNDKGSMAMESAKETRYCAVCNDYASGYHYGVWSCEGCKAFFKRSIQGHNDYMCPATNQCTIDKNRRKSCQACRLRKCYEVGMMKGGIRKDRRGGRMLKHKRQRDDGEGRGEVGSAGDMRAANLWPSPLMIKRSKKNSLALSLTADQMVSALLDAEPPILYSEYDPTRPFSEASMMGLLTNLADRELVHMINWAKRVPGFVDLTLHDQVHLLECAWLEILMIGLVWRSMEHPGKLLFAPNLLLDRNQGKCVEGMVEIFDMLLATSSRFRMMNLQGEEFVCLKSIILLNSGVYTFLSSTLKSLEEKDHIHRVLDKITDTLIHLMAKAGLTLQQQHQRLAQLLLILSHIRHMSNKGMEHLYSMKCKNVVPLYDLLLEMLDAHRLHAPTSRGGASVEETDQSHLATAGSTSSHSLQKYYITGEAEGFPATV
Chain of human Dopamine Transporter (DAT), SLC6A3 (gene 6531) (Q01959 whole entry, looked up): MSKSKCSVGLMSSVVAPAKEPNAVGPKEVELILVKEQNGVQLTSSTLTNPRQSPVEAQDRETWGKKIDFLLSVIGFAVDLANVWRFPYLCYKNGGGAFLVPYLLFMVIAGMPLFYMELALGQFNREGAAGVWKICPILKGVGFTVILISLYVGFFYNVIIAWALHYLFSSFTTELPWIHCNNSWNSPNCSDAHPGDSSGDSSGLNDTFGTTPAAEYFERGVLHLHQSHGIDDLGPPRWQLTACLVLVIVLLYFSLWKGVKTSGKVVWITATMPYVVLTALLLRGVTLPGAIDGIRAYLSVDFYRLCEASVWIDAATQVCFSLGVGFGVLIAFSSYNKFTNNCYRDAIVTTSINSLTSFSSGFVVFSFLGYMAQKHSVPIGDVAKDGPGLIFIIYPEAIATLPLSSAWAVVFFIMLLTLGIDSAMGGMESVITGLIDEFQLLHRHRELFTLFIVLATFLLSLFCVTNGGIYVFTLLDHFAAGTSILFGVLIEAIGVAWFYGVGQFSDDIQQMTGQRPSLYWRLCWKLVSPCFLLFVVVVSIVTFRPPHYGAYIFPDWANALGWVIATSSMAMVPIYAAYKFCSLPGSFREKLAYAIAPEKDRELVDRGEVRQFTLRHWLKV
Chain of Estrogen receptor beta (Homo sapiens) (Q92731 whole entry, looked up, the tested form may be a part): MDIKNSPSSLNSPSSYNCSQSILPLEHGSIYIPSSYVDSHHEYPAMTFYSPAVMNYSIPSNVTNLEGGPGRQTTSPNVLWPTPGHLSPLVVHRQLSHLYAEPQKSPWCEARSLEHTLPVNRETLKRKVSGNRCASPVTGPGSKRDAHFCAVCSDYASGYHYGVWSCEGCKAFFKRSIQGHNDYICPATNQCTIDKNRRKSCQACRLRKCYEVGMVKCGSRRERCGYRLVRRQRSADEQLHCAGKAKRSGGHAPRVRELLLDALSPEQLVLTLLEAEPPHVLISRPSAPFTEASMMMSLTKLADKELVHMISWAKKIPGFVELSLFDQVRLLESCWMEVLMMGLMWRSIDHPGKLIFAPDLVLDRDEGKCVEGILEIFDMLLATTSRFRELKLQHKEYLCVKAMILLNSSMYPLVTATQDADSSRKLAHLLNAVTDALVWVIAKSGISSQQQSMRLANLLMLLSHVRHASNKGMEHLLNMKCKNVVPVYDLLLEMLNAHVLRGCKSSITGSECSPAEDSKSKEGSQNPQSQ
Chain of Peroxisome proliferator-activated receptor gamma (Homo sapiens) (P37231 whole entry, looked up, the tested form may be a part): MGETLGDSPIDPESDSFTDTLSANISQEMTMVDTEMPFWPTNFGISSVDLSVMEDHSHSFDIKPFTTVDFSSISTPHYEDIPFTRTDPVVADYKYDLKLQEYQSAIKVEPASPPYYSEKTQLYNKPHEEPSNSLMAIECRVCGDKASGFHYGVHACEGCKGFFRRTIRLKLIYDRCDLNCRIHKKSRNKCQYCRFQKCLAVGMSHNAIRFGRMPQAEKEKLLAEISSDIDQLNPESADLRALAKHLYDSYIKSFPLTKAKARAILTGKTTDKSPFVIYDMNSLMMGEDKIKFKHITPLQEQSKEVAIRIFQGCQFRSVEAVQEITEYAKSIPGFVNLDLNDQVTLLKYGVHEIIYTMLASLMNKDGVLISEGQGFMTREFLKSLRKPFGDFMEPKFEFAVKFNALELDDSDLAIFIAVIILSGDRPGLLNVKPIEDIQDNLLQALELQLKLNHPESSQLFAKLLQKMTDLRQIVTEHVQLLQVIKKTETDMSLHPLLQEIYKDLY
Chain of Agonist Androgen Response Element (ARE), AR (gene 367) (P10275 whole entry, looked up): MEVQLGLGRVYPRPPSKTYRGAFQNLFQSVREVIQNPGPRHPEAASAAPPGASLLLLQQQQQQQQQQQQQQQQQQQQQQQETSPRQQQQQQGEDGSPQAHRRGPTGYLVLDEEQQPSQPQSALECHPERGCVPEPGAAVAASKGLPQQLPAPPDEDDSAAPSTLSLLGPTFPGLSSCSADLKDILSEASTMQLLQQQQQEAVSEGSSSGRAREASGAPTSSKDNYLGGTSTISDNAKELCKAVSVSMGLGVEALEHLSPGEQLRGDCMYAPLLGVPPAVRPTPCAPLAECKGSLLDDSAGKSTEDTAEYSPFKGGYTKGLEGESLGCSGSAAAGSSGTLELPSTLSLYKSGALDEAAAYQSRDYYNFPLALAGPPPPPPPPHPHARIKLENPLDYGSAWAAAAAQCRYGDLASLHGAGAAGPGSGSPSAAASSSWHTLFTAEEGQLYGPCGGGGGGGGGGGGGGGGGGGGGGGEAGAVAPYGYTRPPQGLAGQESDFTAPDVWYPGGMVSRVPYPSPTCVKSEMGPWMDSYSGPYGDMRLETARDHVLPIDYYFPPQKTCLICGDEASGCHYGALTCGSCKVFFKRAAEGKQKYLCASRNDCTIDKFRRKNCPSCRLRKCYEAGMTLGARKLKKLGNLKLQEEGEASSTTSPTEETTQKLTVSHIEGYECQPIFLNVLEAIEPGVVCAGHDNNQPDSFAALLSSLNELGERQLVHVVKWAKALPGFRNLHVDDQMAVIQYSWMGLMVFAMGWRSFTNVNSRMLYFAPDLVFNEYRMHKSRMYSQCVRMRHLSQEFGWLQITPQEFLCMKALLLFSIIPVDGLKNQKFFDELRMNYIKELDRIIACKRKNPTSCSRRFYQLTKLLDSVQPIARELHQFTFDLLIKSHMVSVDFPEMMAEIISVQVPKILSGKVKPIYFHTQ
Chain of mouse Estrogen Receptor alpha (Era), Esr1 (gene 13982) (P19785 whole entry, looked up): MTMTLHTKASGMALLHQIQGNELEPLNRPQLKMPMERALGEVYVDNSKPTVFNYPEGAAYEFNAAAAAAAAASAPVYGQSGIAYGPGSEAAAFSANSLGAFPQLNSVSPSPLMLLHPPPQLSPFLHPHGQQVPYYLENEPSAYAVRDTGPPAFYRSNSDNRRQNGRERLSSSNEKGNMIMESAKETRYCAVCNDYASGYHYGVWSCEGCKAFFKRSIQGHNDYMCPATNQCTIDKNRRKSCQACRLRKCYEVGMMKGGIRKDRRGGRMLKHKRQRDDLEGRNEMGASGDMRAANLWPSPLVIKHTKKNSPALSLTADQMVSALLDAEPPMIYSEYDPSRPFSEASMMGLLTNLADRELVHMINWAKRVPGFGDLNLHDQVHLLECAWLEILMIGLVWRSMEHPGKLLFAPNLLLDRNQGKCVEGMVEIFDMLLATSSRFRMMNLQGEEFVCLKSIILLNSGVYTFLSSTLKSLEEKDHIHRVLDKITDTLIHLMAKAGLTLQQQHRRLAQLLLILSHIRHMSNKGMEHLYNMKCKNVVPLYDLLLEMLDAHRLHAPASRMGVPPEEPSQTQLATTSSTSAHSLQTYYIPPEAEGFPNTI

Turning to `CCCCCCCCCCCCCC[P+](CCCC)(CCCC)CCCC`, the AC50 in experiment [1] is 3.23 µM (active); in [2] it was 3.82 µM (active); in experiment [6] it was 10.4 µM (active); in experiment [7], 12.2 µM (active). In addition, the result in experiment [3], in [4], in experiment [5], in experiment [8] and in experiment [9] was inactive.

Regarding `C[C@]12CC[C@H]3C(=CCc4cc(O)ccc43)[C@@H]1CCC2=O`, the AC50 in experiment [10] was 1.16 µM (active); in [11] it was 4.59 µM (active); in experiment [12] it was 15.6 µM (active); in experiment [4], 0.284 µM (active); in [13], 9.93 µM (active); in [15], 17.8 µM (active). For the same compound, the half-maximal activity concentration (AC50) in experiment [16] was 3.5 µM (active). The compound was classed as inactive in [14], in [8] and in experiment [9].

In the case of `CCCCCCCC/C=C\CCCCCCCC(=O)N(C)CC(=O)O`, the figures for the AC50 in experiment [17] and in [13] were 4.85 µM (active) and 72.6 µM (active), respectively. Moreover, the compound was called inactive in experiment [3], in [5], in experiment [6], in [7], in [14] and in experiment [8]. For the same compound, the outcome in [9] was inactive.

Turning to `CC(=O)CCC(C)C`, the compound was called inactive in [11], in experiment [6], in experiment [7], in experiment [13], in [8] and in [9].

Regarding `CCN(CC)c1ccc2c(c1)Oc1cc(N(CC)CC)ccc1C21OC(=O)c2ccccc21`, the outcome in experiment [10] was inactive. Further, in [12], the half-maximal activity concentration (AC50) is 8.16 µM (active).

As for `CCN(CC)c1ccc(N=Nc2ccccc2)cc1`, the result in experiment [10], in experiment [11] and in [16] was inactive. The AC50 in experiment [12] is 3.36 µM (active); in [15], 10 µM (active).

As for `Cc1cc(C)c(O)c(C(C)(C)C)c1`, the AC50 in [18] was 16.5 µM (active).

Turning to `c1ccc(C[P+](c2ccccc2)(c2ccccc2)c2ccccc2)cc1`, the half-maximal activity concentration (AC50) in experiment [18] was 4.57 µM (active); in experiment [10], 15.1 µM (active); in experiment [11] it was 16.7 µM (active); in experiment [12], 3.33 µM (active).

`Cc1ccc(S(=O)(=O)C(I)I)cc1`: the AC50 in experiment [10] was 15.6 µM (active).

For the compound `CCCCCCCCCc1ccc(OCCO)cc1`, the compound was classed as inactive in [3], in experiment [6], in experiment [7], in experiment [8], in experiment [9] and in experiment [15]. Further, the compound was classed as inactive in experiment [16]. The AC50 was 0.238 µM (active) in experiment [4], 4.63 µM (active) in [5], 4.7 µM (active) in experiment [13] and 28.8 µM (active) in experiment [14].

As to `CCN=C1C=CC(=C(c2ccc(N(CC)CC)cc2)c2ccc(N(CC)CC)cc2)c2ccccc21`, the AC50 in experiment [19] was 1.15 µM (active); in experiment [17], 0.404 µM (active); in experiment [2], 1.05 µM (active). In addition, the call in experiment [4], in experiment [5], in experiment [6], in [7], in experiment [8] and in [9] was inactive.

Source of the values: PubChem BioAssay (EPA / NIEHS).
